In the supplement of paper PMC10849652:
Of roughly 7,900 targets only a part is listed; those with a hit were picked by preference. About 0.6% of all pairs of compound and target were hits.

What was measured:
Test in all cases: log2 fold change, soluble protein after heating vs DMSO (PISA); higher = thermal stabilisation; K562 cells, 10 uM, 30 min; active = over 0.2 and 3.5 SD of the protein, either way, in both replicates (recomputed)
[1] = compound: CC1=C(SC2=C1C(=N[C@H](C3=NN=C(N32)C)CC(=O)N)C4=CC=C(C=C4)Cl)C
Outline: (§1)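 K562 cells at 2×10^6 cells/mL were given 10 μM compound for 30 min. Aliquots then went through 3 min of heating across 48°C-58°C, were pooled, and were extracted in PBS with 0.5% NP-40 at 4°C, and the supernatant after 21,000xg for 90 min was quantified by TMTpro 16plex LC-MS/MS with channel sums equalised. Thermal stability relative to control samples, from duplicates, is given as log2 fold change.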

[2] = compound: CC1=C2C(=CC=C1)N=C(N(C2=O)C3=CC=CC=C3C)CN4C=NC5=C(N=CN=C54)N
Outline: as §1

[3] = compound: Cc1sc2c(c1C)C(c1ccc(Cl)cc1)=N[C@@H](CC(=O)OC(C)(C)C)c1nnc(C)n1-2
Outline: as §1

[4] = compound: c1ccc([C@@H]2C[C@H]2NC2CCNCC2)cc1
Outline: as §1

[5] = compound: C1=CC=C(C=C1)[C@H](COC2=CC3=C(C=C2)NC(=O)N3)NC(=O)C4=CC=CN(C4=O)CC5=CC(=C(C=C5)F)F
Outline: as §1

Measured: log2 fold change

MPHOSPH8 isoform 2 (UniProt Q99549)
UniProt Q99549, sequence (Q99549 whole entry, looked up): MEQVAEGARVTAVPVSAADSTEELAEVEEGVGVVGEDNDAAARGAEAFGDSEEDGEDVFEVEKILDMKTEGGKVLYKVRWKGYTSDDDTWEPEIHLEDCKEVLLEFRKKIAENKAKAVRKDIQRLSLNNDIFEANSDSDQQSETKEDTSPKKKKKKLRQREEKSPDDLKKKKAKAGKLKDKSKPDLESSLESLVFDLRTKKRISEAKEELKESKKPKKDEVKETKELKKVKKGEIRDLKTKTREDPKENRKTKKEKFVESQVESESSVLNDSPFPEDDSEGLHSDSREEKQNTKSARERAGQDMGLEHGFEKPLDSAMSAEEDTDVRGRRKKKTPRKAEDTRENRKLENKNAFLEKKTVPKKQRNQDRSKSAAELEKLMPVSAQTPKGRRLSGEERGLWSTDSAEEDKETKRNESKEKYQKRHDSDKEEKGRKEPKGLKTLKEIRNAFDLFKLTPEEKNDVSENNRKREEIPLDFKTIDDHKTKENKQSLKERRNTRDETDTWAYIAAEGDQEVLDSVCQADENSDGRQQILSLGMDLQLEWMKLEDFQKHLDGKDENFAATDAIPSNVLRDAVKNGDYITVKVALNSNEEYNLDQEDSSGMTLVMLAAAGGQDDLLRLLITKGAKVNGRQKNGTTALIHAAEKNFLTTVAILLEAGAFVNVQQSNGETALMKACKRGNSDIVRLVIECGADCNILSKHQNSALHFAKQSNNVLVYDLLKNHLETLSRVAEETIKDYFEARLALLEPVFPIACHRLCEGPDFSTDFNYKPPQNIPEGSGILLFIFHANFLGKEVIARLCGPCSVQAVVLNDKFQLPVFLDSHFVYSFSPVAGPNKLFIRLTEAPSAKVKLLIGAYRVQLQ
inactive: [1] -0.064 | [2] -0.009 | [3] 0.089 | [4] 0.061

NDUFA7 (UniProt M0R0N0)
inactive: [5] -0.091 | [2] 0.23

NQO1 (UniProt P15559)
inactive: [5] 0.07 | [1] 0.122 | [2] 0.083 | [3] -0.015 | [4] -0.072

MLH1 (UniProt P40692)
inactive: [5] 0.192 | [1] 0.007 | [3] -0.109 | [4] -0.065

NDUFS7 (UniProt O75251)
inactive: [5] 0 | [1] 0.062 | [2] 0.015 | [3] -0.051 | [4] -0.022

NDUFB7 (UniProt P17568)
inactive: [5] -0.032 | [1] -0.01 | [2] -0.004 | [3] -0.015 | [4] 0.03

MYO19 (UniProt Q96H55)
UniProt Q96H55, sequence (Q96H55 whole entry, looked up): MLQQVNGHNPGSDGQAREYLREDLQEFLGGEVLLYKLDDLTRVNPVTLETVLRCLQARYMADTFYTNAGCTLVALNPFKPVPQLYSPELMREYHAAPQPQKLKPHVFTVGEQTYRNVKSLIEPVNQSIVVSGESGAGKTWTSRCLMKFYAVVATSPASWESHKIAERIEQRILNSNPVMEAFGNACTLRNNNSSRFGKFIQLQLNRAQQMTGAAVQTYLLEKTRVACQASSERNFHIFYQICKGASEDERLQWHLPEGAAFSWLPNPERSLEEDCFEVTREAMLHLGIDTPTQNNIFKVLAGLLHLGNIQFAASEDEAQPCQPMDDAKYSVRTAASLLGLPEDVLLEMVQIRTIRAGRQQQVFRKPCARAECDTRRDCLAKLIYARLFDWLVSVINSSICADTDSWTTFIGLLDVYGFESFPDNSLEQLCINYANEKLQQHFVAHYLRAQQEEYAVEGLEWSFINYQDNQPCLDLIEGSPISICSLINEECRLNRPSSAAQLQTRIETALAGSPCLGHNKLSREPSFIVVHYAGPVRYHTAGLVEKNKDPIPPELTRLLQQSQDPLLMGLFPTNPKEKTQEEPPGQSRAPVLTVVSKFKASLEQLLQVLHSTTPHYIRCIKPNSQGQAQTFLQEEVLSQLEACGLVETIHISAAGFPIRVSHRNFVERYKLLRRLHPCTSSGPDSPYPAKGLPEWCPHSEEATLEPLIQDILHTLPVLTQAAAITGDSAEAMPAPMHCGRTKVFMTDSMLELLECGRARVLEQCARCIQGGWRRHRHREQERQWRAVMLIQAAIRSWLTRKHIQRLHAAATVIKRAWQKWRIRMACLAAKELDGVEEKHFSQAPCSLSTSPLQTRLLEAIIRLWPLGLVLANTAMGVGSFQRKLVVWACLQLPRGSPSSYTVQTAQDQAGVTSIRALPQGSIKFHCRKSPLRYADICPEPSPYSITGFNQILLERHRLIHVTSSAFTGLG
inactive: [5] -0.07 | [1] 0.016 | [2] 0.146 | [4] 0.088

MITF (UniProt O75030)
inactive: [2] -0.059

NAP1L1 (UniProt B7Z9C2)
inactive: [5] 0.003 | [2] 0.134

NAGPA (UniProt Q9UK23)
inactive: [5] 0.179 | [1] -0.048 | [3] -0.004 | [4] 0.061

NOLC1 isoform 3 (UniProt Q14978)
inactive: [1] 0.007 | [4] -0.021

MRM2 (UniProt Q9UI43)
inactive: [1] 0.021 | [2] 0.071 | [3] 0 | [4] -0.052

OPHN1 (UniProt O60890)
inactive: [5] -0.209 | [1] 0.033 | [3] 0.008 | [4] 0.07

NEMP1 (UniProt O14524)
UniProt O14524, sequence (O14524 whole entry, looked up): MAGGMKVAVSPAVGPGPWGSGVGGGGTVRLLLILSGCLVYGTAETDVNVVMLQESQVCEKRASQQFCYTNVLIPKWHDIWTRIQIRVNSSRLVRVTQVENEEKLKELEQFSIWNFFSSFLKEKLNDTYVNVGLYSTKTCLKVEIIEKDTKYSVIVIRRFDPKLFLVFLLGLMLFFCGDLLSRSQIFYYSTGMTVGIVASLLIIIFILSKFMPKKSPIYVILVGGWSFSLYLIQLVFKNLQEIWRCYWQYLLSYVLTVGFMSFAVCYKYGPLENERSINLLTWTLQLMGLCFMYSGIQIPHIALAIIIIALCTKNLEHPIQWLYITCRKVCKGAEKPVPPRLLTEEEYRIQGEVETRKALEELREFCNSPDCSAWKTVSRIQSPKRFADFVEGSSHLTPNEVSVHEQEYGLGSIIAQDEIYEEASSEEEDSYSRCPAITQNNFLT
inactive: [5] 0.015 | [1] -0.003 | [2] 0.036 | [3] 0.048 | [4] -0.018

MSL1 (UniProt Q68DK7)
inactive: [5] 0.083 | [2] 0.17

NUDT16 (UniProt Q96DE0)
inactive: [5] 0.029 | [1] 0.085 | [2] -0.045 | [3] -0.075 | [4] -0.006

NELFCD (UniProt Q8IXH7)
inactive: [5] -0.022 | [1] 0.155 | [2] 0.214 | [4] 0.034

NOP56 (UniProt O00567)
inactive: [5] 0.045 | [1] -0.289 | [2] -0.281 | [3] 0.154 | [4] 0.024

NA, A0A2R8Y3M9
inactive: [5] -0.093 | [1] -0.069 | [4] 0.161

NUDT6 (UniProt P53370)
UniProt P53370, sequence (P53370 whole entry, looked up): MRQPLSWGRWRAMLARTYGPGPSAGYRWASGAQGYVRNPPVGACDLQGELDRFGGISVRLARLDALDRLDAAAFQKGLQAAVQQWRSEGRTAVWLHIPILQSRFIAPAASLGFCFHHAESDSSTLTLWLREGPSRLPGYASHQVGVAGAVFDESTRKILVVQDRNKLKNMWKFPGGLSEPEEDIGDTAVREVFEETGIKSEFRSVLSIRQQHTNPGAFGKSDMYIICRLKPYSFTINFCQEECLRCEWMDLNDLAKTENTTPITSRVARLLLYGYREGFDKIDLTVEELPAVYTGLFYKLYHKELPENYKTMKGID
inactive: [1] 0.073 | [2] 0.34 | [3] -0.023 | [4] -0.212

NIBAN1 (UniProt Q9BZQ8)
UniProt Q9BZQ8, sequence (Q9BZQ8 whole entry, looked up): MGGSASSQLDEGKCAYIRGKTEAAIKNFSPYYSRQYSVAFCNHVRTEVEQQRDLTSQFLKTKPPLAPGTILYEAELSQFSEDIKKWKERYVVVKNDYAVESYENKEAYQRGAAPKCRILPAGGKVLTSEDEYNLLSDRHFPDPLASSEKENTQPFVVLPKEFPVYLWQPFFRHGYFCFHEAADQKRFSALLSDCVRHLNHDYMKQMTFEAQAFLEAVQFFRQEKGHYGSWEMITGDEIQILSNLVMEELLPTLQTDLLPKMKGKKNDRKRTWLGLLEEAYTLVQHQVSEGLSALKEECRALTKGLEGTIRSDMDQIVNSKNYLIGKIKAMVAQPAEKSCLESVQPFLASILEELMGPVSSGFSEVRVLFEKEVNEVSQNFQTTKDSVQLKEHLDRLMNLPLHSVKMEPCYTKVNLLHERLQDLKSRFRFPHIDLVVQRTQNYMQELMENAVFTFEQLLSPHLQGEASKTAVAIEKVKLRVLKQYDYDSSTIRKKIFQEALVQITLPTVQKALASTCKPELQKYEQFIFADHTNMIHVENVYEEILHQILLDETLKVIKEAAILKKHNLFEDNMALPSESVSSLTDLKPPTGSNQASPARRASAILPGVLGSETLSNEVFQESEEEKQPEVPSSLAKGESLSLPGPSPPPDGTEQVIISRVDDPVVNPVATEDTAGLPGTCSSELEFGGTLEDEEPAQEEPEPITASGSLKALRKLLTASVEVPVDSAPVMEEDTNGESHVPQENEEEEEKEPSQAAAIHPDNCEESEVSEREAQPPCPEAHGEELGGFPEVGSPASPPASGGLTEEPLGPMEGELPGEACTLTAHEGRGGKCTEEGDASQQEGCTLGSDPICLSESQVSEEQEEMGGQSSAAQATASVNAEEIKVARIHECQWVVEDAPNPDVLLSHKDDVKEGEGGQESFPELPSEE
inactive: [5] -0.017 | [1] 0.015 | [2] 0.056 | [3] 0.028 | [4] 0.03

OSBPL3 (UniProt Q9H4L5)
UniProt Q9H4L5, sequence (Q9H4L5 whole entry, looked up): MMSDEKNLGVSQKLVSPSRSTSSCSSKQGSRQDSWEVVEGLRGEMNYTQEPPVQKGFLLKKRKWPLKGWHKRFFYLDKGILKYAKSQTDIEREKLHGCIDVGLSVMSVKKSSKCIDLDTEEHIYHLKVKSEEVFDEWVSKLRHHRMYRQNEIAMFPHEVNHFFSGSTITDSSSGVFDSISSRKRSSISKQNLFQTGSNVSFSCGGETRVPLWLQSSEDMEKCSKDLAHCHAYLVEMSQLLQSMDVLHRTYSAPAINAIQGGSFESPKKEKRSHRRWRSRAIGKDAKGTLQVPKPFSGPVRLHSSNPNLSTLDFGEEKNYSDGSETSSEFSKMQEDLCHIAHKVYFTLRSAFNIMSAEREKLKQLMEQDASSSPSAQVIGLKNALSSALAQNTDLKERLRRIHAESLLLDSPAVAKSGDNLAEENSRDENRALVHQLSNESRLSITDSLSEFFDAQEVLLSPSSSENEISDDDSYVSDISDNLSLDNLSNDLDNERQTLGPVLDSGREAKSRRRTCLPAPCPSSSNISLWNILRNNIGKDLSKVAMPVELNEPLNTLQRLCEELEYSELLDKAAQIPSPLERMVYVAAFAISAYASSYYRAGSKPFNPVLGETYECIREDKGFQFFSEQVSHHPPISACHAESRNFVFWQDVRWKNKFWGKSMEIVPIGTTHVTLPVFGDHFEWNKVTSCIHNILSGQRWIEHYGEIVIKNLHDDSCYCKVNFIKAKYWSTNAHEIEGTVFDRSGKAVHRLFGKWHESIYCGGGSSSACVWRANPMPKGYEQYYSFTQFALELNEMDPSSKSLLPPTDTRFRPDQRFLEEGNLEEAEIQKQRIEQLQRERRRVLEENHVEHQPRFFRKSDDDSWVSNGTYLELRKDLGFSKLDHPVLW
inactive: [1] -0.077 | [2] -0.035 | [3] 0.292 | [4] 0.14

MOB2 isoform 3 (UniProt Q70IA6)
inactive: [5] -0.015 | [1] 0.129 | [3] 0.067 | [4] -0.096

NUP85 (UniProt Q9BW27)
UniProt Q9BW27, sequence (Q9BW27 whole entry, looked up): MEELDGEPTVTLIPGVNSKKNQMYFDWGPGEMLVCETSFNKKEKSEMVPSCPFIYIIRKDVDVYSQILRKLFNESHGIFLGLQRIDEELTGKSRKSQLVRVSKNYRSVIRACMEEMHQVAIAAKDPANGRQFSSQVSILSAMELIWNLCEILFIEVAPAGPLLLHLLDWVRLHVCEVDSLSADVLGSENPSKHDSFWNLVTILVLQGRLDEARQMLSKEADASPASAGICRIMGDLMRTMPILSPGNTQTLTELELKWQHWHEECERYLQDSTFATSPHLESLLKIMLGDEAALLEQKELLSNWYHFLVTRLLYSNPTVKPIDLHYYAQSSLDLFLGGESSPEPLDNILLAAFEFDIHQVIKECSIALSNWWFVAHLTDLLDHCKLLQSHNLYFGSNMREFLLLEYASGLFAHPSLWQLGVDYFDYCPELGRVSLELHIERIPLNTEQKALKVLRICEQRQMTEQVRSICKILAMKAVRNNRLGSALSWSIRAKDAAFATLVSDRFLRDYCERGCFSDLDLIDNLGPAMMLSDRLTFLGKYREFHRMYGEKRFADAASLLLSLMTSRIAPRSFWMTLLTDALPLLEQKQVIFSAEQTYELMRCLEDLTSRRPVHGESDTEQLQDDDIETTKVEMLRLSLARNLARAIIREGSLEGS
inactive: [5] -0.009 | [1] -0.018 | [2] 0.042 | [3] -0.004 | [4] 0.019

NUMBL (UniProt Q9Y6R0)
inactive: [5] -0.058 | [1] -0.084 | [2] 0.009 | [4] -0.009

MON1B (UniProt Q7L1V2)
inactive: [5] -0.032 | [1] 0.044 | [2] 0.056 | [3] -0.008 | [4] -0.064

OXR1 isoform 2 (UniProt Q8N573)
inactive: [1] 0.126 | [2] 0.025 | [3] -0.035 | [4] -0.101

MON1A (UniProt Q86VX9)
inactive: [5] 0.1 | [3] -0.071

NA, A0A1W2PSA9
inactive: [1] -0.046 | [3] 0.006 | [4] 0.104

MLX (UniProt Q9UH92)
inactive: [5] -0.055 | [1] 0.032 | [3] 0.093 | [4] -0.011
